From PubChem BioAssay (Tox21)
Records with an inconclusive call do not appear. The source made the active and inactive calls. Unless noted, calls follow the shape of the dose curve; as a rule, active = well fitted curve in the direction sought with a large enough effect in the repeat runs; inconclusive = weak or mixed curves; inactive = flat fitted curve, though single readings scatter.

Key:
[1] = qHTS assay to test for compound auto fluorescence at 535 nm (green) in HEK293 cells (AID 720680)
[2] = qHTS assay to test for compound auto fluorescence at 460 nm (blue) in HEK293 cell free culture (AID 720681)
How it was run: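 Test compounds were pinned into cell-free culture medium (DMEM with 10% FBS) and fluorescence was read directly at Ex/Em 405/460 nm. Signals were expressed as fluorescence equivalents of triamterene, with DMSO vehicle as control.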

[3] = qHTS assay to test for compound auto fluorescence at 535 nm (green) in HEK293 cell free culture (AID 720682)
How it was run: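 Using fluorescein as calibrant, autofluorescence was quantified at 485/535 nm in cell-free DMEM containing 10% FBS after pintool addition of compound or vehicle.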

[4] = qHTS assay to test for compound auto fluorescence at 590 nm (red) in HEK293 cell free culture (AID 720683)
How it was run: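 Tox21 10K library compounds were pinned into cell-free DMEM with 10% FBS and fluorescence was read at excitation 540 nm. Activity is expressed as Rose Bengal sodium equivalency.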

[5] = qHTS assay to test for compound auto fluorescence at 590 nm (red) in HepG2 cell free culture (AID 720684)
How it was run: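 Red fluorescence (540 nm excitation, 590 nm emission) was measured after compound transfer into cell-free MEM supplemented with 10% FBS. Values are equivalencies against Rose Bengal sodium.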

[6] = qHTS assay to test for compound auto fluorescence at 460 nm (blue) in HepG2 cell free culture (AID 720685)
How it was run: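 Compound (23 nL) or DMSO pinned into cell-free MEM with 10% FBS; blue fluorescence read at 405/460 nm excitation/emission, expressed as auto-fluorescence equivalency to triamterene.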

[7] = qHTS assay to test for compound auto fluorescence at 535 nm (green) in HepG2 cell free culture (AID 720686)
[8] = qHTS assay to test for compound auto fluorescence at 460 nm (blue) in HepG2 cells (AID 720687)
How it was run: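 Cells (2,000/well in MEM with 10% FBS) attached overnight at 37 C, then were exposed to compound or DMSO for 1 hr at 37 C, 5% CO2. Fluorescence read at Ex/Em 405/460 nm, expressed as triamterene-equivalent signal.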

[9] = target: Glucocorticoid receptor (Homo sapiens) (UniProt P04150); test: qHTS assay to identify small molecule agonists of the glucocorticoid receptor (GR) signaling pathway (AID 720691; active = well fitted activation curve with a large enough effect in the signal ratio in the repeat runs, not every such curve was filed as active; the % refers to the signal ratio)
Sequence of Glucocorticoid receptor (Homo sapiens) (P04150 whole entry, looked up): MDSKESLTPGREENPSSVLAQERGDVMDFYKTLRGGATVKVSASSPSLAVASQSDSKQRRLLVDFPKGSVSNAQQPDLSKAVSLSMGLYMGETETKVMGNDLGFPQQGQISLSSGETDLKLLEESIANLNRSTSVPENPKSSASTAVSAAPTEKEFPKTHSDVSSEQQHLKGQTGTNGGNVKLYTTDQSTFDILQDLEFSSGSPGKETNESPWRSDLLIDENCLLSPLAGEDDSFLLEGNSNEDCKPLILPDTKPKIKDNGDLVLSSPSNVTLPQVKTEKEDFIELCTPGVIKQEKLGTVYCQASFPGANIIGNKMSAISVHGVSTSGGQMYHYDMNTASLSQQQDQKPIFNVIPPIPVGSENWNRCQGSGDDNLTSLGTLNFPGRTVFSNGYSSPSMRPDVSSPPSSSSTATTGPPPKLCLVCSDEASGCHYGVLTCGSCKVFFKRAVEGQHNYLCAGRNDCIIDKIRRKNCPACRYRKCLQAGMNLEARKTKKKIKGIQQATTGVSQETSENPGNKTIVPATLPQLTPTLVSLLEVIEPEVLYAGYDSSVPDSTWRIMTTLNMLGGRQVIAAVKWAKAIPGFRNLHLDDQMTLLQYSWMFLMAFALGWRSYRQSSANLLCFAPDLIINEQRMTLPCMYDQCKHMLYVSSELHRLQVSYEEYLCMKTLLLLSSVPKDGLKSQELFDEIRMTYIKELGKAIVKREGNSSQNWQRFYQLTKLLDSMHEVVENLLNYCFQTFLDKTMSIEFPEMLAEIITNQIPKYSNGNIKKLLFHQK
How it was run: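 GR-bla HeLa cells carrying a GRE-driven beta-lactamase reporter, exposed to compounds for 18 h at 37 C. Reporter activation read as fluorescence after 2 h with LiveBLAzer B/G FRET substrate at room temperature.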

[10] = target: Glucocorticoid receptor (Homo sapiens) (UniProt P04150); test: qHTS assay to identify small molecule antagonists of the glucocorticoid receptor (GR) signaling pathway (AID 720692; active = well fitted inhibition curve with a large enough effect in the signal ratio in the repeat runs, not every such curve was filed as active; the % refers to the signal ratio)
How it was run: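 GR-bla HeLa cells carrying a GRE-driven beta-lactamase reporter received compound after 4 h plating, then dexamethasone (5 nM final). After 18 h at 37C, the FRET substrate was loaded for 2 h at room temperature and fluorescence read.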
% is scaled to controls: 0 for no effect and ±100 for the full control effect.

O=C(/C=C/c1ccccc1)NCCO
inactive: outcome [1] | outcome [2] | outcome [3] | outcome [4] | outcome [5] | outcome [6] | outcome [7] | outcome [8] | Potency [9]

O=C1OC(=O)c2ccccc21
inactive: outcome [1] | outcome [2] | outcome [3] | outcome [4] | outcome [5] | outcome [6] | outcome [7] | outcome [8] | Potency [9]

CC(C)(C)c1ccc(C=O)cc1
inactive: outcome [1] | outcome [2] | outcome [3] | outcome [4] | outcome [5] | outcome [6] | outcome [7] | outcome [8] | Potency [9]

CCCCCC(=O)OCC
inactive: outcome [1] | outcome [2] | outcome [3] | outcome [4] | outcome [5] | outcome [6] | outcome [7] | outcome [8] | Potency [9]

O=C(O)Cc1cccc(-c2cc(CCCCCCc3ccc(O[C@H]4O[C@H](CO)[C@@H](O)[C@H](O)[C@@H]4O)c(-c4cccc(CC(=O)O)c4)c3)ccc2O[C@H]2O[C@H](CO)[C@@H](O)[C@H](O)[C@@H]2O)c1
inactive: outcome [1] | outcome [2] | outcome [3] | outcome [4] | outcome [5] | outcome [6] | outcome [7] | outcome [8]

C=C(C)C(=O)OC
inactive: outcome [1] | outcome [2] | outcome [3] | outcome [4] | outcome [5] | outcome [6] | outcome [7] | outcome [8] | Potency [9]

C1=CCC(c2ccccc2)CC1 (configuration not stated)
inactive: outcome [1] | outcome [2] | outcome [3] | outcome [4] | outcome [5] | outcome [6] | outcome [7] | outcome [8] | Potency [9]

C=C(C)C(=O)OCCCCCCOC(=O)C(=C)C
inactive: outcome [1] | outcome [2] | outcome [3] | outcome [4] | outcome [5] | outcome [6] | outcome [7] | outcome [8] | Potency [9]

C=CCOc1c(Br)cc(Br)cc1Br
inactive: outcome [1] | outcome [2] | outcome [3] | outcome [4] | outcome [5] | outcome [6] | outcome [7] | outcome [8] | Potency [9]

CC(C)COC(=O)COc1ccc(Cl)cc1Cl
inactive: outcome [1] | outcome [2] | outcome [3] | outcome [4] | outcome [5] | outcome [6] | outcome [7] | outcome [8] | Potency [9] | outcome [10]

CC(=O)OC(C(=O)c1ccccc1)c1ccccc1 (configuration not stated)
inactive: outcome [1] | outcome [2] | outcome [3] | outcome [4] | outcome [5] | outcome [6] | outcome [7] | outcome [8] | Potency [9]

CC1=CC[C@H](CC=O)C1(C)C
inactive: outcome [1] | outcome [2] | outcome [3] | outcome [4] | outcome [5] | outcome [6] | outcome [7] | outcome [8] | Potency [9]

Nc1cc(Cl)cc(S(=O)(=O)O)c1O
inactive: outcome [1] | outcome [2] | outcome [3] | outcome [4] | outcome [5] | outcome [6] | outcome [7] | outcome [8]

CCCCC[Si](OCC)(OCC)OCC
inactive: outcome [1] | outcome [2] | outcome [3] | outcome [4] | outcome [5] | outcome [6] | outcome [7] | outcome [8] | Potency [9]

OC[C@@H](O)[C@H](O)[C@@H](O)[C@@H](O)CO
inactive: outcome [1] | outcome [2] | outcome [3] | outcome [4] | outcome [5] | outcome [6] | outcome [7] | outcome [8]

CCCCCCCCCCCCOC(C)=O
inactive: outcome [1] | outcome [2] | outcome [3] | outcome [4] | outcome [5] | outcome [6] | outcome [7] | outcome [8]

CC(=O)Nc1ncc([N+](=O)[O-])s1
inactive: outcome [1] | outcome [2] | outcome [3] | outcome [4] | outcome [5] | outcome [6] | outcome [7] | outcome [8] | Potency [9]

CO[Si](CCCCl)(OC)OC
inactive: outcome [1] | outcome [2] | outcome [3] | outcome [4] | outcome [5] | outcome [6] | outcome [7] | outcome [8] | Potency [9] | outcome [10]

SCCSCCS
inactive: outcome [1] | outcome [2] | outcome [3] | outcome [4] | outcome [5] | outcome [6] | outcome [7] | outcome [8] | Potency [9]

Cc1ccc(S(=O)(=O)NC(=O)NC2CCCCCCC2)cc1
inactive: outcome [1] | outcome [2] | outcome [3] | outcome [4] | outcome [5] | outcome [6] | outcome [7] | outcome [8] | Potency [9]

Cc1cc(C)cc([N+](=O)[O-])c1
inactive: outcome [1] | outcome [2] | outcome [3] | outcome [4] | outcome [5] | outcome [6] | outcome [7] | outcome [8] | Potency [9] | outcome [10]

c1ccc(CNc2ncnc3nc[nH]c23)cc1
inactive: outcome [1] | outcome [2] | outcome [3] | outcome [4] | outcome [5] | outcome [6] | outcome [7] | outcome [8] | Potency [9]

C=C[Si](C)(C)O[Si](C)(C)C=C
inactive: outcome [1] | outcome [2] | outcome [3] | outcome [4] | outcome [5] | outcome [6] | outcome [7] | outcome [8] | Potency [9] | outcome [10]

CCCCCC1Nc2cc(C(F)(F)F)c(S(N)(=O)=O)cc2S(=O)(=O)N1 (configuration not stated)
inactive: outcome [1] | outcome [2] | outcome [3] | outcome [4] | outcome [5] | outcome [6] | outcome [7] | outcome [8] | Potency [9] | outcome [10]

CC(C)c1ccccc1O
inactive: outcome [1] | outcome [2] | outcome [3] | outcome [4] | outcome [5] | outcome [6] | outcome [7] | outcome [8] | Potency [9] | outcome [10]

C=C(C)C(=O)OC1CC(C)CC(C)(C)C1 (configuration not stated)
inactive: outcome [1] | outcome [2] | outcome [3] | outcome [4] | outcome [5] | outcome [6] | outcome [7] | outcome [8] | Potency [9] | outcome [10]

CCCCOC(=O)C(C)OC(=O)CCC (configuration not stated)
inactive: outcome [1] | outcome [2] | outcome [3] | outcome [4] | outcome [5] | outcome [6] | outcome [7] | outcome [8] | Potency [9] | outcome [10]

NS(=O)(=O)c1cc2c(cc1Cl)NC(CC1CCCC1)NS2(=O)=O (configuration not stated)
inactive: fluorescence, % of fluorescein [1] 0.0502% [at 18.6 µM] | fluorescence, % of fluorescent control [2] -0.0459% [at 18.6 µM] | activity change [3] 0.104% [at 18.6 µM] | fluorescence, % of fluorescent control [4] -0.0938% [at 18.6 µM] | fluorescence, % of Rose Bengal [5] 0.409% [at 18.6 µM] | fluorescence, % of fluorescent control [6] -0.0354% [at 18.6 µM] | fluorescence, % of fluorescein control [7] -0.0012% [at 18.6 µM] | fluorescence, % of fluorescent control [8] 0.11% [at 18.6 µM] | Potency [9] | outcome [10]

CC1(N)CCC(C(C)(C)N)CC1 (configuration not stated)
inactive: outcome [1] | outcome [2] | outcome [3] | outcome [4] | outcome [5] | outcome [6] | outcome [7] | outcome [8] | Potency [9] | outcome [10]

Nc1cc(S(=O)(=O)O)ccc1S(=O)(=O)O
inactive: outcome [1] | outcome [2] | outcome [3] | outcome [4] | outcome [5] | outcome [6] | outcome [7] | outcome [8] | Potency [9] | outcome [10]

COc1ccc(N=Nc2cc(C)c(N=Nc3ccc(S(=O)(=O)O)cc3)cc2OC)cc1
inactive: outcome [1] | outcome [2] | outcome [3] | outcome [4] | outcome [5] | outcome [6] | outcome [7] | outcome [8] | Potency [9] | outcome [10]

CCN(Cc1cccc(S(=O)(=O)O)c1)c1ccccc1
inactive: outcome [1] | outcome [2] | outcome [3] | outcome [4] | outcome [5] | outcome [6] | outcome [7] | outcome [8] | Potency [9] | outcome [10]

CCCO
inactive: outcome [1] | outcome [2] | outcome [3] | outcome [4] | outcome [5] | outcome [6] | outcome [7] | outcome [8] | Potency [9] | outcome [10]

O=C(O)/C=C/c1ccccc1
inactive: outcome [1] | outcome [2] | outcome [3] | outcome [4] | outcome [5] | outcome [6] | outcome [7] | outcome [8] | Potency [9] | outcome [10]

NC(=O)NNC(N)=O
inactive: outcome [1] | outcome [2] | outcome [3] | outcome [4] | outcome [5] | outcome [6] | outcome [7] | outcome [8] | Potency [9] | outcome [10]

O=C(O)CCNC(=O)c1ccccc1
inactive: outcome [1] | outcome [2] | outcome [3] | outcome [4] | outcome [5] | outcome [6] | outcome [7] | outcome [8] | Potency [9] | outcome [10]

CC(C)CCCCCCOC(=O)C1CCCCC1C(=O)OCCCCCCC(C)C (configuration not stated)
inactive: outcome [1] | outcome [2] | outcome [3] | outcome [4] | outcome [5] | outcome [6] | outcome [7] | outcome [8] | Potency [9] | outcome [10]
